Laboratory results published in PubChem BioAssay (Tox21).
Results filed as inconclusive are left out. Where a call stands in place of a potency, no number is given. The source made the active and inactive calls. Calls come from the whole dose curve; as a rule, active = well fitted cell-killing curve with a large enough effect in the repeat runs; inconclusive = weak or mixed curves, or effect the other way; inactive = flat fitted curve, though single readings scatter.

Assay: cAMP Responsive Elements (CRE) small molecule antagonists, cell-based qHTS assay: qHTS cell viability counter screen (AID 2060913); note: nearly all actives have a fitted effect of over 40% in size
Conditions: CRE-bla HEK293T viability, CellTiter-Glo luminescence, 5 h; series mostly up to 92.4 µM
How it was run: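 Viability of NKH477-stimulated (0.25 uM final) CRE-bla HEK293T cells is measured by CellTiter-Glo luminescence following 3 hrs compound exposure at 37 C.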
Potency is the fitted concentration of half-maximal effect.

| SMILES | Potency |
| --- | --- |
| O=C(NC(O)C(Cl)(Cl)Cl)NC(O)C(Cl)(Cl)Cl (stereo not given) | inactive |
| CNC(=O)Oc1ccccc1C1OCCO1 | inactive |
| OCC1CO1 (stereo not given) | inactive |
| CC(C)[C@H](C(=O)OC(C#N)c1cccc(Oc2ccccc2)c1)c1ccc(OC(F)F)cc1 (stereo not given in full) | inactive |
| CC(C)(c1ccccc1)c1ccc(O)cc1 | inactive |
| C=CCN1C[C@H](C)N([C@H](c2ccc(C(=O)N(CC)CC)cc2)c2cccc(OC)c2)C[C@H]1C | inactive |
| CNC(=O)Oc1cc(C)c(N(C)C)c(C)c1 | inactive |
| CCC1(c2cccc(O)c2)CCCCN(C)C1 (stereo not given) | inactive |
| COc1cc(C[C@@H](C)N)c(OC)cc1C | inactive |
| ClCCCN1CCN(c2cccc(Cl)c2)CC1 | inactive |
| O=[N+]([O-])c1c(Cl)c(Cl)cc(Cl)c1Cl | inactive |
| CC(=O)[C@H]1CC[C@H]2[C@@H]3CC[C@H]4C[C@H](O)CC[C@]4(C)[C@H]3C(=O)C[C@]12C | inactive |
| C=CC(=O)OCC(CC)CCCC (stereo not given) | inactive |
| Nc1ccc(Sc2ccc(N)cc2)cc1 | inactive |
| O=[N+]([O-])c1ccc(O)c([N+](=O)[O-])c1 | 54.5 µM (active) |
| ClC1=C(Cl)C2(Cl)C3C(Cl)C(Cl)CC3C1(Cl)C2(Cl)Cl (stereo not given) | 60.9 µM (active) |
| Clc1nc(Cl)nc(Cl)n1 | inactive |
| COP(=O)(OC)O/C(C)=C/C(=O)N(C)C | inactive |
| O=c1c2ccccc2c(=O)c2c1cc(Cl)c1[nH]c3c([nH]c12)c(Cl)cc1c(=O)c2ccccc2c(=O)c13 | inactive |
| NC(=O)CCl | inactive |
